Screening data deposited in PubChem BioAssay by several laboratories.
A selection: hits, their analogues and other compounds. The true share with any hit is near 1.9%.
BaF3 parental = parental Ba/F3 cell viability inhibition, counter-screen for JAK2V617F inhibitor project, murine pro-B, CellTiter-Glo luminescence | CellTiter-Glo ATP luminescence | inhibition, % at 5.6 µM | 220,000 compounds, 1.1% hits | AID 1486, 2009;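 active = inhibition above a per-campaign cutoff, the mean inhibition of all tested compounds plus 3 SD, cut at about 27% in these data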;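 also: 0% = DMSO wells and 100% = JAK Inhibitor I control wells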
IEC-6 cytotox = cytotoxicity in IEC-6 intestinal epithelial cells, primary screen, cytotoxicity control for KLF5 inhibitor project, cell-based, luminescence; inhibition, % at 5 µM; IEC-6 cytotoxicity, luminescence viability; AID 1825, 2009; 290,000 compounds, 0.78% hits; in the data active = inhibition above about 22%;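 also: 0% = plate median of test compound wells and 100% = cytotoxic reference compound wells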
Ba/F3 V617F tox = reduced viability of JAK2V617F-dependent Ba/F3 cells, primary screen, JAK2V617F inhibitor project, cell-based, Ba/F3 EpoR-JAK2V617F, luminescence; ATP luminescence; inhibition, % at 5.6 µM; 220,000 compounds, 1.1% hits;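 active = inhibition above the campaign mean plus 3 SD over all tested compounds, cut at about 24% in these data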;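 also: cytokine-independent growth of Ba/F3 cells driven by EpoR plus mutant JAK2; 0% = DMSO-treated cells and 100% = JAK inhibitor I control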
APP transl inh = inhibitors of APP translation via 5'UTR reporter, primary screen, APP 5'UTR luciferase, SH-SY5Y cells; SH-SY5Y APP 5'UTR-luciferase reporter, luminescence; inhibition, % at 2 µM; 190,000 compounds, 0.82% hits;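 active = inhibition above a set limit, derived from the sample mean plus 3 SD, cut at about 45% in these data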
KLF5 inh = KLF5 expression inhibitors, primary screen, DLD-1 cells, luminescence; DLD-1 KLF5 promoter-luciferase reporter; inhibition, % at 5 µM; 290,000 compounds, 0.23% hits; AID 1700, 2009;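 active = inhibition above a per-plate limit of that plate's mean compound inhibition plus 3 SD, cut at about 60% in these data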;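 also: 0% = DMSO wells and 100% = LY294002 at 200 µM; higher means less KLF5 promoter-driven luciferase light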
The depositor's hits bear a star; · = no result given.

SMILES	BaF3 parental	IEC-6 cytotox	Ba/F3 V617F tox	APP transl inh	KLF5 inh
O=C(Nc1nc(-c2ccncc2)cs1)c1ccco1	6.9	-2.4	-1.5	-7.5	-37.2
CC(NS(=O)(=O)c1ccc2c(c1)c(=O)n(C)c(=O)n2C)C(=O)NC1CCCCC1 (stereo not given)	·	2.5	·	·	4.8
Cc1ccc(S(=O)(=O)N2CCN(C(=O)CSC3CCCC3)CC2)c(C)c1	94.5*	3.9	4.6	-0.3	10.2
O=C(NCCO)c1cccc(S(=O)(=O)N2CCCCC2)c1	93.5*	-5.3	1.1	-1.1	-21.1
CN(C)c1ccc(/C=N/N2CCN(c3ccccn3)CC2)cc1	56.5*	2.1	34.7*	·	-42.2
Cc1ccc(-c2nnc(NC3CCCC3)s2)cc1	·	3.8	·	·	-149.2
COc1cccc(C(=O)Oc2ccc(/C=N/Nc3ccc(C(=O)O)cc3)cc2OC)c1	·	2.0	·	·	-58.2
COc1ccc(N2C(=O)CCC(C(=O)N3CCC(C(N)=O)CC3)C2c2ccc(F)cc2)cc1 (stereo not given)	68.8*	3.1	2.5	-4.6	-12.8
COCCCNC(=S)N(CCCO)Cc1cc2cc3c(cc2[nH]c1=O)OCO3	·	6.5	·	·	-9.3
CCN(CC)CCOc1ccccc1C(C)=O	0.8	1.8	0.9	0.3	20.1
CCSc1nnc(NC(=O)c2nc(S(=O)(=O)Cc3ccc(F)cc3)ncc2Cl)s1	·	-5.6	·	·	-6.5
O=C(Oc1ccccc1)N1CCN(C(=O)c2ccco2)CC1	·	-10.4	·	·	-31.1
CC1(C)Cc2nc(-c3ccccc3)nc(SCC(=O)N3CCOCC3)c2CO1	·	0.2	·	·	-18.5
COC(=O)c1cccc(Cn2c(Cl)c(/C=N/Nc3ccccc3C)sc2=O)c1	0.2	-5.7	-2.7	45.6*	3.7
Cn1c(=O)c2c(ncn2CC(=O)N2CCc3ccccc3C2)n(C)c1=O	2.1	4.3	-0.2	54.1*	-19.8
O=C(Cn1ccc([N+](=O)[O-])n1)N1CCCCC1	42.6*	3.5	-1.8	0.5	-2.1
Cc1ccc(/C=C/C(=O)N2CCN(c3ncccn3)CC2)o1	0.7	5.3	2.8	28.9	-17.2
O=c1nc(SCc2ccccc2Cl)nc(-c2ccc(Cl)cc2)[nH]1	0.0	-2.6	-0.4	·	-13.8
N#Cc1c(NC(=O)CCCC(=O)O)sc2c1CCCCC2	-0.2	-5.2	-4.4	46.0*	-37.4
Brc1cccc(-c2nnc3n2CCCCC3)c1	96.4*	-1.2	-2.1	-0.7	-22.1
CC(=O)N1CCN(c2ccc(NC(=O)c3ccco3)cc2Cl)CC1	·	4.3	·	·	-72.8
CC(=O)N1C=Cc2c(c(C)c3c([nH]c4ccccc43)c2C)C1	68.6*	69.3*	79.7*	·	23.7
CCc1ccc(NC(=S)N(CCCN2CCN(C)CC2)Cc2cccs2)cc1	11.1	-0.7	3.3	-14.2	-22.3
CCN(CCNCC(O)COc1ccccc1C(C)C)c1cccc(C)c1 (stereo not given)	·	-1.3	·	·	-18.2
Cc1nnsc1C(=O)N/N=C/c1ccccc1	4.1	6.3	-4.4	5.2	14.3
SMILES	BaF3 parental	IEC-6 cytotox	Ba/F3 V617F tox	APP transl inh	KLF5 inh
O=c1nc(SCc2c(F)cccc2Cl)nc(-c2ccc(Cl)cc2)[nH]1	40.3*	-5.4	-1.9	·	-21.4
O=C(NCCN1CCOCC1)c1cccc(S(=O)(=O)N2CCCCCC2)c1	4.2	-6.5	-1.9	10.5	-4.0
CC(=O)N[C@@H](Cc1c[nH]c2ccccc12)C(=O)NC1CC1	·	0.5	·	·	-28.8
CN(C)S(=O)(=O)c1cccc(C(=O)Nc2cc3c(cc2C(=O)O)OCCCO3)c1	·	-2.6	·	·	-41.5
Cc1nn(-c2ccc3ccccc3c2)c(=O)c2ccccc12	3.8	9.5	4.6	-142.3	-50.9
CC(=O)Nc1ccc(S(=O)(=O)N(Cc2ccco2)Cc2cc3ccccc3[nH]c2=O)cc1	·	-1.9	·	·	-4.9
COc1cc(OC)cc(-c2nnc(SCC(=O)Nc3cc(C)on3)o2)c1	94.8*	-5.3	1.3	-8.4	-18.6
CN1/C(=C\C(=O)Nc2ccc(Br)cc2)C(C)(C)c2ccccc21	2.6	-10.9	-0.7	-1.2	-12.3
CC(=O)c1c(C)oc2ccc(N(C(C)=O)S(=O)(=O)c3cccc4cccnc34)cc12	36.9*	7.3	27.4*	·	-11.1
CCOC(=O)Cn1ccc(NC(=O)c2ccc(F)cc2)n1	·	-3.1	·	·	-22.1
CCn1c(/C=C/N(C)c2ccccc2)[n+](CC)c2ccc(Cl)cc21	64.9*	14.8	87.2*	-8.9	-11.6
O=C(Nc1ncc(Cc2ccc(SC(F)F)cc2)s1)c1ccccc1	3.4	0.8	-1.8	86.2*	2.8
O=C(Nc1ccc(NC(=O)c2ccco2)c(Cl)c1)c1ccccc1	3.9	-4.4	-3.9	-45.3	-71.4
N#CCCN(C(=O)COc1ccc(C#N)cc1)c1ccc(F)cc1	2.0	5.2	1.8	-4.8	6.4
Cc1cc(C(=O)Cn2nnc3ccccc3c2=O)c(C)n1-c1ccccc1F	51.8*	-1.5	46.4*	-197.4	-26.1
COc1ccc2[nH]c(C)c(CCN(Cc3cccs3)C(=S)Nc3ccc(F)cc3)c2c1	49.8*	1.2	45.5*	8.2	-8.6
CN1/C(=C\C(=O)Nc2cccnc2)c2ccccc2CC1(C)C	35.7*	-2.5	-2.4	-5.2	11.4
C=CCCC(=O)N1CCCC(C(=O)c2cccc(OC)c2)C1 (stereo not given)	·	1.0	·	·	-4.4
COCC1CCCCN1C(=O)c1cc(COc2ccc3ncccc3c2)on1 (stereo not given)	·	14.2	·	·	-18.1
CCOc1c(Nc2ccccc2O)c(=O)c1=O	2.2	1.1	-1.1	·	1.7
Cc1c(C(C)C)c(=O)n(-c2ccc(S(=O)(=O)NCc3ccccc3)cc2)n1C	72.2*	6.2	41.6*	8.5	-21.3
COc1cc(NS(=O)(=O)c2cc3[nH]c(=O)c(=O)[nH]c3cc2C)cc(OC)c1OC	·	-4.2	·	·	-9.5
Cn1c(=O)c2c(nc(NCCNC(=O)c3ccco3)n2Cc2ccc(Cl)cc2Cl)n(C)c1=O	5.5	-1.7	0.2	2.9	-11.9
CS(=O)(=O)c1nc(-c2ccccc2)cc(C(F)(F)F)n1	6.7	6.8	1.2	62.4*	-18.5
Cn1c(-c2ccc3c(c2)OCO3)cnc1NCc1cccc(O)c1	90.4*	-1.2	3.1	-32.5	-15.4
SMILES	BaF3 parental	IEC-6 cytotox	Ba/F3 V617F tox	APP transl inh	KLF5 inh
O=C(Nc1ccc(OC(F)F)cc1)c1ncc(Cl)c(Cl)c1Cl	0.4	10.1	-1.8	2.4	23.3
O=[N+]([O-])c1ccc(Nc2ccccn2)c([N+](=O)[O-])c1	49.0*	-2.2	29.2*	-2.4	-15.4
O=C(CSc1nnc(NC(=O)c2ccccc2[N+](=O)[O-])s1)NC1CCCC1	·	5.8	·	·	-34.6
COc1ccc2nc(N=NC3=C(O)CC(C)(C)CC3=O)sc2c1	-2.5	-5.5	-1.4	18.5	-23.9
Cc1ccc2nc(C)c(C(=O)NN=C3CCN(C)CC3)n2c1	6.7	19.4	8.7	68.1*	38.0
CN1/C(=C\C(=O)CSc2nncn2C)C(C)(C)c2ccccc21	47.1*	1.8	36.9*	16.8	-30.4
